Measured values from PubChem BioAssay AID799 (SRMLSC, 2007).
Out of some 140,000 compounds screened, about 840 (0.6%) were called active. This excerpt belongs to a sample that is enriched for actives. Unmarked numbers belong to inactive results.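 Rule for the calls: active = viability gain under doxorubicin at or above a set limit, the compound median plus 3 SD (cut at about 4.7% in these data); inactive = the rest.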

Test: protection of MRP-1-high cells against doxorubicin toxicity – H69AR cells, CellTiter-Glo, MRP-1 activator project, primary screen (AID 799);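 note: MRP-1 overexpressing cells given doxorubicin 25 µM after compound pretreatment; 18-22 h compound pretreatment then 72 h with doxorubicin before readout; 0% = doxorubicin-only wells and 100% = vehicle-treated cells without doxorubicin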
Settings: viability rescue, at 10 µM, active compounds read high

Structure (SMILES) | viability increase
CCOc1ccc(Nc2nc(Cl)nc(N3CCN(c4ccc(OC)cc4)CC3)n2)cc1 | 1.19%
CC1CCN(C(=O)c2ccc(S(=O)(=O)Cc3cc(F)ccc3F)c([N+](=O)[O-])c2)CC1 | -4.87%
Cc1ccc(NC(=O)c2cccs2)cc1S(=O)(=O)N(C)C | -1.25%
Oc1c(C(c2cccs2)N2CCN(c3ccc(F)cc3)CC2)sc2ncnn12 (stereo unspecified) | 10.6% (active)
Cc1ccccc1N/C(SCc1ccc(Cl)cc1)=C(/C#N)C(N)=O | -2.62%
COc1ccc(NC(=O)CCN2CCCC2)c(OC)c1 | 1.66%
O=C1N/C(=C/c2cccn2-c2ccccc2)C(=O)N1c1cccc(Cl)c1 | -0.22%
Cc1ccc(C(c2sc3nc(C)nn3c2O)N2CCN(c3ccc(F)cc3)CC2)cc1 (stereo unspecified) | -2.22%
Oc1c(C(c2ccco2)N2CCC3(CC2)OCCO3)sc2ncnn12 (stereo unspecified) | 0.05%
O=C(NCC(F)(F)F)Nc1nnc(C(F)(F)F)s1 | 7.12% (active)
COc1ccc(-c2nn(-c3ccccc3)cc2C(=O)Nc2nccs2)cc1OC | -4.27%
COc1ccc(-c2nn(-c3ccccc3)cc2C(=O)Nc2nc(CC(C)=O)ns2)cc1 | 6.77% (active)
CCCN(CC1COc2ccccc2O1)C(=S)Nc1ccc(C)cc1 (stereo unspecified) | -0.89%
Cc1scc(C(=O)NNC(=S)NCC(C)C)c1C | 0.83%
COc1ccc(NS(=O)(=O)c2ccc(NC(=O)C(C)(C(F)(F)F)C(F)(F)F)cc2)nn1 | -0.72%
COc1ccc([N+](=O)[O-])cc1NC(=O)COC(=O)/C=C/c1ccco1 | 7.08% (active)
Cc1ccccc1-n1c(C)cc(/C=C2\NC(=O)NC2=O)c1C | -4.81%
CC(C)(C)NC(=O)C(=O)NCc1ccncc1 | -2.66%
CCc1nnc(NC(=O)CCC(=O)O)s1 | 0.72%
CCc1nnc(NC(=O)C2CCCN2S(=O)(=O)c2ccccc2)s1 (stereo unspecified) | 12.4% (active)
CCOc1ccc(Br)cc1CSC(=N)N | 0.81%

Structure (SMILES) | viability increase
Cc1noc(/C=C/N(C)C)c1S(=O)(=O)N1CCCC(C(=O)NCc2ccco2)C1 (stereo unspecified) | 8.37% (active)
CCOC(=O)NC(=O)CSc1nnc(SCCC(=O)O)s1 | 1.73%
Cc1cccc(CC(=O)N2CCN=C2SCc2ccc([N+](=O)[O-])cc2)c1 | -3.9%
O=C(NCCNc1ccc([N+](=O)[O-])cc1)c1cccc2c(Br)cccc12 | 1.47%
C/C(=N\NS(=O)(=O)c1ccc(Cl)cc1)c1ccc(NC(=O)c2ccco2)cc1 | -2.49%
C=CCNc1nc(C)nc(OC)n1 | 0.38%
CCN(C(=O)CSc1ncn[nH]1)c1cccc2ccccc12 | 1.04%
CN(Cc1cccs1)C(=O)Cc1c[nH]c2ccccc12 | -2.21%
CCC1(C)Cc2c(sc3[nH]c(=S)n(Cc4ccccc4)c(=O)c23)CO1 (stereo unspecified) | -3.87%
Cc1ccc(C2=N/C(=C\c3ccc(OS(=O)(=O)c4ccc(C)cc4)cc3)C(=O)O2)cc1 | -1.26%
COc1nc(NCc2ccc(Cl)cc2)nc(OC)n1 | 5.12% (active)
CN(C)CCCNC(=S)NCc1ccc(Cl)cc1 | -0.81%
COc1cc2c(cc1/C=C1/NC(=O)N(c3ccccc3)C1=O)OCO2 | 0.58%
Cc1ccc(-c2c(C)n([O-])c3c([n+]2=O)CCC3)cc1 | -0.22%
CC(C)(C)N(Cc1ccccc1)C(=O)COC(=O)CCc1c[nH]c2ccccc12 | -1.32%
Cc1ccn(-c2cccc(-n3ccc(C)n3)n2)n1 | 1.12%
COc1ccc2c(c1)C(SCC(=O)NCc1ccccc1)CC(C)(C)O2 (stereo unspecified) | -1.61%
COc1ccc(C(=O)Nc2ccccc2C(=O)N/N=C/c2ccccc2OC)cc1 | -3.65%
COc1ccc(C2CC(c3cccs3)=NN2C(=O)COC(=O)c2cc3ccccc3cc2O)cc1OC (stereo unspecified) | -0.45%
COc1ccc(N2CCN(Cc3cc(=O)oc4ccc5ccccc5c34)CC2)cc1 | -1.38%
CC(C)(C)NC(=O)c1cccc(NC(=O)Cc2ccc(Br)cc2)c1 | 5.31% (active)

Structure (SMILES) | viability increase
Cc1ccc(C(=O)/C=C/Nc2ccc(S(=O)(=O)Nc3onc(C)c3C)cc2)cc1 | -1.44%
O=C(Nc1ccn(Cc2ccccc2F)n1)c1ccc(COc2ccc(Cl)cc2Cl)o1 | 10.6% (active)
COc1ccc(C(=O)ON=C2c3ccccc3-c3ccccc32)cc1OC | -0.45%
CCCCOc1ccc(C(=O)N/C(=C/C=C/c2ccccc2)C(=O)N2CCOCC2)cc1 | -4.14%
Cn1nccc1CNC(=O)c1ccnn1C | 10.8% (active)
CSCCC1NC2(C(=O)Nc3ccc(Cl)cc32)[C@@H]2C(=O)N(C3CCCC3)C(=O)[C@H]12 (stereo partly specified) | -3.72%
N#CC1(NC(=O)COc2ccc3oc4ccccc4c3c2)CCCCC1 | 0%
CNC(=O)NC(=O)C(OC(=O)c1cccc(S(=O)(=O)N2CCCCC2)c1)c1ccccc1 (stereo unspecified) | -2.3%
COc1cc2c(cc1NC(=O)COC(=O)/C=C/c1ccccc1)oc1ccccc12 | -4.74%
Cn1nnc(NC(=O)CSc2ncn[nH]2)n1 | -0.73%
CCC1CCCCN1C(=S)Nc1ccc(SC(F)F)cc1 (stereo unspecified) | 1.82%
CC(C)(C)CC(C)(C)NCC(O)COCCOc1ccc(Br)cc1 (stereo unspecified) | -4.69%
C/C(=N\NC(=S)NCc1ccccc1)c1ccc(Cl)cc1 | -2.64%
Cc1cccc(C)c1NC(=O)CSc1ccc([N+](=O)[O-])cn1 | -2.01%
Cc1ccc(N2C(=O)C(Cc3ccccc3)NC2=S)cc1 (stereo unspecified) | -0.7%
CN1/C(=C\C(=O)c2cccnc2Cl)C(C)(C)c2ccccc21 | -0.96%
O=C(CSc1nc2ccccc2[nH]1)N/N=C/C=C\c1ccccc1[N+](=O)[O-] | -1.58%
O=C(CSCc1ccc(Cl)cc1)N1CCN(Cc2ccc3c(c2)OCO3)CC1 | 5.45% (active)
COc1ccc(CC(=O)Nc2ccc(C(=O)NC(C)(C)C)cc2)cc1 | 0.14%
